The whole screen tested about 5,500 compounds, of which about 2,000 (36%) were called active. Another 18% or so got no clear call; they are omitted. Rule as the data show it: active = normalized growth mostly below about 0.91 (no sharp cut-off); inconclusive = no clear call, values can overlap the other calls; inactive = mostly above about 0.92. The list shows a part of the results.
Experiment: chemical genetic growth profiling, strain panel (AID 1159580);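 also: tested at 20 µM; growth read once vehicle control cultures reached saturation at 30 °C; 1 = growth at the plate median or of vehicle wells; lower values mean less growth of the strain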
Conditions: S. cerevisiae deletion strains, growth OD

Measured: normalized growth

S=C(Nc1ccc(Cl)cc1Cl)N(c1cccc(Cl)c1)c1nc2ccccc2s1
active: locus YHR030C, strain SLT2, hits give low values 0.674 | locus YLR113W, strain HOG1, hits give low values 0.743 | locus YPL256C, strain CLN2, hits give low values 0.791
inactive: locus YAR019C, strain CDC15, hits give low values 0.956 | locus YBL105C, strain PKC1, hits give low values 0.96 | locus YBR135W, strain CKS1, hits give low values 0.951 | locus YBR136W, strain MEC1, hits give low values 0.962 | locus YBR160W, strain CDC28, hits give low values 0.964 | locus YDL017W, strain CDC7, hits give low values 0.96 | locus YDL028C, strain MPS1, hits give low values 0.963 | locus YDL101C, strain DUN1, hits give low values 0.987 | locus YDL108W, strain KIN28, hits give low values 0.955 | locus YDL132W, strain cdc53, hits give low values 0.967 | locus YDL214C, strain PRR2, hits give low values 0.821 | locus YDR052C, strain DBF4, hits give low values 0.964 | locus YDR054C, strain cdc34, hits give low values 0.955 | locus YDR226W, strain ADK1, hits give low values 0.954 | locus YDR477W, strain SNF1, hits give low values 0.778 | locus YER123W, strain YCK3, hits give low values 0.778 | locus YER133W, strain GLC7, hits give low values 0.765 | locus YFL009W, strain cdc4, hits give low values 0.951 | locus YFL029C, strain CAK1, hits give low values 0.962 | locus YFR003C, strain YPI1, hits give low values 0.961 | locus YFR019W, strain FAB1, hits give low values 0.878 | locus YFR028C, strain CDC14, hits give low values 0.949 | locus YGR040W, strain KSS1, hits give low values 0.785 | locus YGR052W, strain FMP48, hits give low values 0.846 | locus YGR092W, strain DBF2, hits give low values 0.598 | locus YHR079C, strain IRE1, hits give low values 0.779 | locus YHR082C, strain KSP1, hits give low values 0.871 | locus YHR205W, strain SCH9, hits give low values 0.778 | locus YIL147C, strain SLN1, hits give low values 0.963 | locus YJL095W, strain BCK1, hits give low values 0.75 | locus YJL128C, strain PBS2, hits give low values 0.933 | locus YJL157C, strain FAR1, hits give low values 0.794 | locus YJR016C, strain ILV3, hits give low values 0.955 | locus YJR066W, strain TOR1 (second series), hits give low values 0.714 | locus YJR066W, strain TOR1, hits give low values 0.777 | locus YKL048C, strain ELM1, hits give low values 0.885 | locus YKL067W, strain YNK1, hits give low values 0.835 | locus YKL101W, strain HSL1, hits give low values 0.823 | locus YKL193C, strain SDS22, hits give low values 0.957 | locus YKL203C, strain TOR2, hits give low values 0.849 | locus YLR133W, strain CKI1, hits give low values 0.783 | locus YLR403W, strain SFP1, hits give low values 0.664 | locus YML070W, strain DAK1, hits give low values 0.795 | locus YMR001C, strain CDC5, hits give low values 0.951 | locus YMR205C, strain PFK2 (second series), hits give low values 0.82 | locus YMR277W, strain FCP1, hits give low values 0.95 | locus YNL006W, strain LST8, hits give low values 0.955 | locus YNL020C, strain ARK1, hits give low values 0.763 | locus YNL161W, strain CBK1, hits give low values 0.949 | locus YNL183C, strain NPR1, hits give low values 0.817 | locus YNL207W, strain RIO2, hits give low values 0.955 | locus YNL222W, strain SSU72, hits give low values 0.963 | locus YNL307C, strain MCK1 (second series), hits give low values 0.784 | locus YOL078W, strain AVO1, hits give low values 0.957 | locus YOL136C, strain PFK27, hits give low values 0.816 | locus YOR061W, strain CKA2, hits give low values 0.712 | locus YOR119C, strain RIO1, hits give low values 0.811 | locus YOR231W, strain MKK1, hits give low values 0.809 | locus YOR329C, strain SCD5, hits give low values 0.962 | locus YPL031C, strain PHO85, hits give low values 0.734 | locus YPL153C, strain RAD53, hits give low values 0.811 | locus YPL204W, strain HRR25, hits give low values 0.719 | locus YPL209C, strain IPL1, hits give low values 0.96 | locus YPR025C, strain CCL1, hits give low values 0.961 | locus YPR106W, strain ISR1, hits give low values 0.961 | locus YPR111W, strain DBF20, hits give low values 0.949 | strain NNK1, hits give low values 0.951 | strain TSCII, hits give low values 0.954

Reference: PubChem BioAssay AID1159580 (chemical genetic matrix, 2015)
